Source: PubChem BioAssay
DT40 TDP1 no CPT: qHTS for Inhibitors of human tyrosyl-DNA phosphodiesterase 1 (TDP1): qHTS in cells in absence of CPT; hit rate 15% among 420,000; AID 686978, 2013; Potency, µM (highest dose often 46.2 µM), without a hit: at the top dose activity change, negative = growth inhibition, most hits filed as inhibitors; DT40 Tdp1-/- hTDP1 cells, no CPT, ATP luminescence, 48 h; also: nearly all actives have a fitted effect of over 55% in size
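Camptothecin absent (DMSO only). Human TDP1-complemented DT40 knockout cells, 400 cells/well, 37 °C for minimum 48 hr; ATP measured via CellTiter-Glo, 30 min dark incubation, luminescence.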
KB-V1 cytotox: kills drug-selected multidrug resistant KB-V1 cells; KB-V1 MDR cells viability, CellTiter-Glo, 72 h; Potency, µM (titrated, usually from 46.1 µM), actives largely listed as cytotoxic; hit rate 3.4% among 400,000; AID 1347076; also: nearly all actives have a fitted effect of over 60% in size
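In this primary screen, KB-V1 cells overexpressing P-gp are incubated with library compounds (lowest to highest concentration) for 72 h at 37 degrees C before a luminescent ATP viability read.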
KB-3-1 cytotox: kills parental KB-3-1 adenocarcinoma cells | KB-3-1 viability, CellTiter-Glo ATP luminescence, 72 h | Potency, µM (top dose mostly 46.1 µM), hits mostly cytotoxic | hit rate 1.4% among 400,000; also: nearly all actives have a fitted effect of over 60% in size
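Using CellTiter-Glo luminescence, growth of non-resistant KB-3-1 adenocarcinoma cells is assessed 72 h after pin-tool compound addition at 37 °C. Normalized responses across the concentration series yield fitted curves.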
TDP1 cell CPT: growth inhibition of DT40 Tdp1-/-;hTDP1 cells with camptothecin (screen for TDP1 inhibitors); chicken DT40 Tdp1-/-;hTDP1 cells + 20 nM CPT, ATP luminescence, 48 h; Potency, µM (highest dose often 46.2 µM), without a hit: at the top dose activity change, negative = growth inhibition, actives largely listed as inhibitors; hit rate 12% among 420,000; AID 686979; also: nearly all actives have a fitted effect of over 55% in size
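Chicken DT40 Tdp1-/- cells complemented with human TDP1, 400 cells/well, exposed to compounds plus 20 nM camptothecin for at least 48 h at 37 C; viability read as ATP content by CellTiter-Glo luminescence.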
HT1080-NT tox: kills 2HG-producing HT-1080-NT fibrosarcoma cells; hit rate 1.6% among 360,000; HT-1080-NT fibrosarcoma viability, CellTiter-Glo ATP luminescence, 48 h; Potency, µM (highest dose often 46.1 µM), inactives show at the highest dose activity, negative = less viability, usual class: cytotoxic;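 also: NT is the 2HG producing partner of a matched IDH1 knockdown line; 0% = DMSO-treated cells and -100% = media-only wells without cells; nearly all actives have a fitted effect of over 55% in size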
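Toxicity toward the 2HG-producing NT line was scored as %Activity, normalised to DMSO and no-cell wells, from CellTiter-Glo luminescence after 48 hours' treatment.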
HT1080 IDH1KD tx: HT-1080 IDH1 knockdown cell toxicity (counter line); Potency, µM (highest dose often 46.1 µM), for the others: at the highest dose activity, negative = toxicity, actives largely listed as cytotoxic; hit rate 2% among 360,000; AID 686971; HT-1080 IDH1 knockdown viability, ATP luminescence, 48 h;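 also: 0% = DMSO wells and -100% = cell-free medium wells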
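IDH1KD HT-1080 cells, 750/well, RPMI + 5% FBS; compound pinned after 2 h settling; 48 h, 37 °C; CellTiter-Glo luminescence; % activity normalised to DMSO and no-cell wells; curves fitted, classed by r2 and efficacy.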
Numbers without * were called inactive; i = inactive; u = inconclusive; x = not tested or not shown; [ ] = remark or other dose. An excerpt weighted towards active compounds, which were near 19% of everything screened. Calls follow the shape of the dose curve; as a rule, active = well fitted curve in the direction sought with a large enough effect; inconclusive = small, poorly fitted or top-dose-only effect, or another doubt; inactive = no such curve, though single readings can be large; an effect the other way counts as inactive or inconclusive. Unless noted, % is scaled to controls: 0 for no effect and ±100 for the full control effect; potency is read from the fitted curve at half-maximal effect.

SMILES	DT40 TDP1 no CPT	KB-V1 cytotox	KB-3-1 cytotox	TDP1 cell CPT	HT1080-NT tox	HT1080 IDH1KD tx
Cc1ccc(N(CC(=O)Nc2ccc(F)c(Cl)c2)S(=O)(=O)c2c(C)noc2C)cc1	u	18µM*	u	u	u	u
CC(C)OC(=O)CSc1nc(N)c(C#N)c(-c2cccs2)c1C#N	u	21µM*	i	u	u	-16%
Nc1nccnc1C(=O)OCC(=O)NC1CCCc2ccccc21 (stereo not drawn)	5%	u	i	1%	0%[9.24 µM]	-1%
CCOc1ccc(-n2c(C)cc(C(=O)CCl)c2C)cc1	4.6µM*	u	4.6µM*	2.9µM*	7.3µM*	8.2µM*
CCOC(=O)c1ccc(NC(=O)CN2C(=O)c3cccnc3Sc3ccccc32)cc1	u	i	i	u	x	x
Cc1ccc(Nc2nccc(N(C)c3ccc4c(C)n(C)nc4c3)n2)cc1S(N)(=O)=O	13µM*	x	x	11µM*	x	x
CCN1CCN(CC(=O)c2c[nH]c3ccc(C)cc23)CC1	u	i	i	-22%	-5%	2%
O=C1c2ccccc2NC(c2ccc(Cl)cc2Cl)N1O (stereo not drawn)	16µM*	u	u	u	u	u
CC(C)CN(C(=O)CCC1CCCCC1)c1c(N)n(CC(C)C)c(=O)[nH]c1=O	-19%	i	i	u	7%	14%
CCOc1ccc2nc(N3CCN(C(=O)c4ccco4)CC3)sc2c1	18µM*	x	x	u	x	x
O=C(CCCCCn1c(=S)[nH]c2cc3c(cc2c1=O)OCO3)N1CCN(C2CCCCC2)CC1	u	21µM*	i	u	-4%	0%
Oc1ccc(-c2nc3ccccc3s2)c(O)c1	-3%	u	i	4%	-1%	u
O=C(C[C@H]1C/C=C\C[C@@H](Cc2ccc(F)cc2)C(=O)O[C@@H](c2ccccc2)CNC1=O)NCCO	u	u	i	-11%	4%	2%
O=C1CCC2c3[nH]c4ccccc4c3CCN12 (stereo not drawn)	-30%	i	i	-11%	3%	-9%
Cc1ccccc1NC(=S)N(CCN(C)C)C(C)c1ccccn1 (stereo not drawn)	-19%	16µM*	i	-5%	15%	9%
Clc1ccc(NCc2nnc3n2CCCCC3)cc1	9%	i	i	5%	14%	14%
CSc1ccc(Nc2nn(-c3ccc(OC(F)(F)F)cc3)nc2C(C)=O)cc1	-6%	x	x	-7%	x	x
O=C(CSCc1ccc(F)cc1)N1CCN(c2ccccc2F)CC1	26µM*	x	x	21µM*	x	x
COc1cc2nc(NCCc3ccc(Cl)cc3)n3nc(-c4ccccc4)nc3c2cc1OC	u	i	i	-25%	x	x
COC1CCN(C(=O)C2CCC(=O)N(C3CCCCCC3)C2)CC1 (stereo not drawn)	16%	i	i	-7%	5%	2%
Cc1cccc2nc(C(=O)Nc3cccc(C(=O)NC4CC4)c3)cn12	u	i	i	13µM*	7%	13%
CC1SC(=Nc2ccccc2)N(S(=O)(=O)c2ccccc2)C1=O (stereo not drawn)	-20%	i	i	-3%	6%	16%
COc1ccc(-c2cc(C)no2)cc1S(=O)(=O)NCc1ccco1	u	u	i	u	x	x
Cc1cccc(NC(=O)C2CCCN(S(=O)(=O)c3cccc4nsnc34)C2)c1 (stereo not drawn)	u	i	i	u	0%	-19%
COc1cccc(CN(C)CC(=O)Nc2cc(S(=O)(=O)N3CCCC3)ccc2Cl)c1OC	u	21µM*	u	21µM*	-7%	-3%
SMILES	DT40 TDP1 no CPT	KB-V1 cytotox	KB-3-1 cytotox	TDP1 cell CPT	HT1080-NT tox	HT1080 IDH1KD tx
COc1cc2c(cc1OC)CN(C(=O)c1ccc(S(=O)(=O)N3CCCCC3)cc1)CC2	16µM*	i	i	26µM*	8%	13%
CCCCCC(=O)NC(=S)NC1C2CC3CC(C2)CC1C3 (stereo not drawn)	u	u	i	u	u	u
CCOc1ccc(-c2nnc3n2N=C(c2ccc(OC)cc2)CS3)cc1	u	i	i	-25%	5%	0%
O=C(c1cc(COc2cccc(C(F)(F)F)c2)on1)N1C[C@H]2CC[C@H]1C2	u	x	x	u	1%	0%
CCCCCNC(=O)C(c1ccc(-c2ccccc2)cc1)n1c(=O)c(-c2ccccc2)nc2ccccc21 (stereo not drawn)	u	i	i	u	20%	19%
COc1ccc(NC(=O)c2cnc(Nc3ccc(C)c(Cl)c3)c3ccccc23)c(OC)c1	-34%	i	i	-17%	x	x
O=C(NC1CCCCC1)c1cc([N+](=O)[O-])ccc1N1CCCCC1	-13%	9.2µM*	i	-12%	-10%	-5%
CC1CCN(c2oc(-c3ccc(COc4ccc(Cl)cc4)o3)nc2C#N)CC1	u	i	i	u	x	x
Cn1c(N)c(C(=O)COC(=O)c2cccc(S(=O)(=O)N3CCCCC3)c2)c(=O)n(C)c1=O	-30%	i	i	-3%	-1%	-4%
CN(c1ccccc1)S(=O)(=O)c1cccc(NC(=O)CSc2nnc(N)s2)c1	8.2µM*	u	u	8.2µM*	0%	-5%
COc1cc(SC#N)ccc1N=Cc1c(C)[nH]n(-c2cccc3ccccc23)c1=O	10µM*	i	i	10µM*	1%	13%
O=C(Nc1cc(Cl)ccc1-n1cncn1)c1ccco1	11%	i	i	-6%	0%	-1%
CCOC(=O)/C(C#N)=C\c1cccnc1	0%	i	i	6%	-20%	-8%
COc1ccccc1NC(=O)CN1CCN(CC(=O)Nc2ccc(F)c(F)c2)CC1	u	i	i	u	x	x
Cc1cc(C)c(NC(=O)CSc2nc(C)cc(C)c2C#N)c(C)c1	x	i	i	x	x	x
COc1ccc(CNC(=O)c2ccc(Cn3c(=O)c4cccn4c4cccnc43)cc2)cc1OC	-16%	x	x	4%	x	x
CC(=O)C1=CCC(c2cccc3ccccc23)N(S(=O)(=O)c2ccc(C)cc2)C1 (stereo not drawn)	18µM*	10µM*	u	u	u	u
Cc1cc(C(=O)OCc2nnc(-c3ccccc3)o2)c(C)n1-c1ccccc1	21µM*	u	i	18µM*	-19%	-18%
